According to PubChem BioAssay (Tox21):
Results filed as inconclusive are left out. Calls of active or inactive are those of the source. Unless noted, calls come from the whole dose curve; as a rule, active = well fitted curve in the direction sought with a large enough effect in the repeat runs; inconclusive = weak or mixed curves; inactive = no such curve, though single readings can be large; an effect the other way counts as inactive or inconclusive.

Key:
[1] = qHTS assay for small molecule agonists of the p53 signaling pathway (AID 651631; calls by dose curve; note: nearly all actives have a fitted effect of over 15% in size)
Summary of the method: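 Readout was fluorescence from the LiveBLAzer FRET substrate, applied for 2 h at room temperature after 16 h compound exposure at 37 °C. Cells were the p53RE-bla HCT-116 line, with beta-lactamase driven by p53 response elements.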

[2] = qHTS assay for small molecules that induce genotoxicity in human embryonic kidney cells expressing luciferase-tagged ATAD5 (AID 651632); note: nearly all actives have a fitted effect of over 15% in size
Summary of the method: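 HEK293T cells carrying luciferase-tagged ATAD5 were given compound or DMSO vehicle and incubated 16 hr at 37C, 5% CO2. Luciferase activity was read after 30 min at room temperature with Amplite; a rise signals genotoxic stress.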

[3] = qHTS assay for small molecule agonists of the p53 signaling pathway - cell viability (AID 651633; calls by dose curve; note: series mostly up to about 83 µM; nearly all actives have a fitted effect of over 30% in size)
Summary of the method: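 p53RE-bla cells were treated with compound for 16 hours at 37 C. Cytotoxicity was then measured as CellTiter-Glo luminescence after 30 min at room temperature.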

[4] = qHTS assay for small molecules that induce genotoxicity in human embryonic kidney cells expressing luciferase-tagged ATAD5 - cell viability (AID 651634; calls by dose curve; note: nearly all actives have a fitted effect of over 25% in size)
Summary of the method: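 HEK293T cells carrying luciferase-tagged ATAD5, 2,000 cells/well, exposed to compound for 15.5 hr at 37C. Viability read as live-cell protease activity by CellTiter-Fluor fluorescence after 30 min at 37C.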

[5] = qHTS assay for small molecule disruptors of the mitochondrial membrane potential - cell viability (AID 720634; calls by dose curve;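 note: human HepG2 liver cancer cells; series mostly up to about 83 µM; nearly all actives have a fitted effect of over 20% in size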)
Summary of the method: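 HepG2 cells, 2,000 per well, attached overnight, then treated 1 hr at 37 C, 5% CO2. Viability read as ATP by CellTiter-Glo luminescence after 30 min at room temperature. Read in the same wells as the m-MPI membrane-potential dye assay.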

[6] = qHTS assay to test for compound auto fluorescence at 535 nm (green) in HepG2 cells (AID 720675)
[7] = qHTS assay to test for compound auto fluorescence at 460 nm (blue) in HEK293 cells (AID 720678)
Summary of the method: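 Intrinsic compound fluorescence is recorded in live HEK293 cultures after overnight incubation at 37C, 5% CO2, using excitation 405 nm and emission 460 nm. Values are referenced to triamterene.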

[8] = qHTS assay to test for compound auto fluorescence at 590 nm (red) in HEK293 cells (AID 720679)
Summary of the method: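 Red autofluorescence, HEK293 cells: 2,000 cells/well; attach 4-5 hr 37C; add 23 nL cpd or DMSO; incubate o/n 37C 5% CO2; read Ex540/Em590; Rose Bengal sodium reference.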

[9] = qHTS assay to test for compound auto fluorescence at 535 nm (green) in HEK293 cells (AID 720680)
[10] = qHTS assay to test for compound auto fluorescence at 460 nm (blue) in HEK293 cell free culture (AID 720681)
Summary of the method: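 Compounds were added to cell-free DMEM with 10% FBS and fluorescence read directly. The blue channel used 405 nm excitation and 460 nm emission, with triamterene as the reference fluorophore.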

[11] = qHTS assay to test for compound auto fluorescence at 535 nm (green) in HEK293 cell free culture (AID 720682)
Summary of the method: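 Compounds were pin-transferred into cell-free DMEM with 10% FBS, and green fluorescence was read at excitation 485 nm and emission 535 nm. Intensities were expressed as fluorescein-equivalent values.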

[12] = qHTS assay to test for compound auto fluorescence at 590 nm (red) in HEK293 cell free culture (AID 720683)
Summary of the method: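 Cell-free wells of DMEM with 10% FBS received compound, and intrinsic fluorescence was read at excitation/emission 540/590 nm. Values expressed as equivalence to Rose Bengal sodium.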

[13] = qHTS assay to test for compound auto fluorescence at 460 nm (blue) in HepG2 cell free culture (AID 720685)
Summary of the method: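 Compound (23 nL) or DMSO pinned into cell-free MEM with 10% FBS; blue fluorescence read at 405/460 nm excitation/emission, expressed as auto-fluorescence equivalency to triamterene.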

[14] = qHTS assay to test for compound auto fluorescence at 535 nm (green) in HepG2 cell free culture (AID 720686)
[15] = qHTS assay to test for compound auto fluorescence at 460 nm (blue) in HepG2 cells (AID 720687)
Summary of the method: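 HepG2 cells in MEM with 10% FBS, attached overnight at 37 C, were exposed to compound or DMSO for 1 hr at 37 C, 5% CO2. Blue fluorescence was read at 405/460 nm, with triamterene as reference fluorophore.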

[16] = target: Glucocorticoid receptor (Homo sapiens) (UniProt P04150); assay: qHTS assay to identify small molecule agonists of the glucocorticoid receptor (GR) signaling pathway (AID 720691; active = well fitted activation curve with a large enough effect in the signal ratio in the repeat runs, not every such curve was filed as active; the % refers to the signal ratio)
Chain of Glucocorticoid receptor (Homo sapiens) (P04150 whole entry, looked up): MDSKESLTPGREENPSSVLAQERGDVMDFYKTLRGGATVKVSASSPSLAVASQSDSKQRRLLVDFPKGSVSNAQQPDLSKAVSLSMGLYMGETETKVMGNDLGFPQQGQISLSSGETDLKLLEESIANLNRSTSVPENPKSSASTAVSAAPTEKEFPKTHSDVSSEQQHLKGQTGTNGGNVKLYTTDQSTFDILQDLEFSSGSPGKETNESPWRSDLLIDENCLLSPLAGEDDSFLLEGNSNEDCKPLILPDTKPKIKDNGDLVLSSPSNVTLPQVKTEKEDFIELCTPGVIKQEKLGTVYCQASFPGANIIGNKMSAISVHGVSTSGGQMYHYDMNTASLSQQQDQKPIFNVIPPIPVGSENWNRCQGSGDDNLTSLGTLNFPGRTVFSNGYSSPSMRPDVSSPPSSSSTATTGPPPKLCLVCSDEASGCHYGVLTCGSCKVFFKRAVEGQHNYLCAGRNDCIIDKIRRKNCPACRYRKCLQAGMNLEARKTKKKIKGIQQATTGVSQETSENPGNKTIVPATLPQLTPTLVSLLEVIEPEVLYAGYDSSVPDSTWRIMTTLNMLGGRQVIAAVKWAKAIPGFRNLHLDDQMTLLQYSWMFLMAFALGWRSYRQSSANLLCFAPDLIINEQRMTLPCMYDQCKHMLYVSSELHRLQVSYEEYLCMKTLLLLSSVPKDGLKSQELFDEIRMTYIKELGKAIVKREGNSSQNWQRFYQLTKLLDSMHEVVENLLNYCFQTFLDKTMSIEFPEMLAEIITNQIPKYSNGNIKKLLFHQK
Summary of the method: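 GR-bla HeLa cells carrying a GRE-driven beta-lactamase reporter, exposed to compounds for 18 h at 37 C. Reporter activation read as fluorescence after 2 h with LiveBLAzer B/G FRET substrate at room temperature.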

[17] = target: Glucocorticoid receptor (Homo sapiens) (UniProt P04150); assay: qHTS assay to identify small molecule antagonists of the glucocorticoid receptor (GR) signaling pathway (AID 720692; active = well fitted inhibition curve with a large enough effect in the signal ratio in the repeat runs, not every such curve was filed as active; the % refers to the signal ratio)
Summary of the method: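 GR-bla HeLa cells carrying a GRE-driven beta-lactamase reporter received compound after 4 h plating, then dexamethasone (5 nM final). After 18 h at 37C, the FRET substrate was loaded for 2 h at room temperature and fluorescence read.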

[18] = qHTS assay to test for compound auto fluorescence at 590 nm (red) in HepG2 cells (AID 720674)
Summary of the method: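 Fluorescence at 590 nm emission following 540 nm excitation was recorded from HepG2 wells one hour after compound transfer, with DMSO-only wells as vehicle and Rose Bengal sodium equivalency as the scale.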

[19] = qHTS assay to test for compound auto fluorescence at 590 nm (red) in HepG2 cell free culture (AID 720684)
Summary of the method: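 Compounds are added to culture medium (MEM, 10% FBS) lacking cells, then fluorescence is read at excitation 540 nm, emission 590 nm, with Rose Bengal sodium as the equivalency standard.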

[20] = qHTS assay for small molecule disruptors of the mitochondrial membrane potential (AID 720635)
Summary of the method: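 HepG2 cells exposed to compound 1 hr at 37C, then Mito-MPS dye 30 min. Ratio read of aggregate (540/590 nm) versus monomer (490/535 nm) fluorescence.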

Measured: Potency

Cc1ccc(Cl)cc1Cl
not listed: [18] | [19] | [20]
inactive: all other assays above

O=C(O)Cc1ccc(CCNS(=O)(=O)c2ccc(Cl)cc2)cc1
not listed: [8] | [9] | [14] | [18] | [19] | [20]
inactive: all other assays above

CC1(C)CO[C@@H](CC(=O)O)CN1
not listed: [8] | [17] | [20]
inactive: all other assays above

O=C(O)CCCl
not listed: [4] | [15]
inactive: all other assays above

C=C(C)C(=O)OCCCCCCCC(C)C
not listed: [5] | [14] | [15] | [17] | [20]
inactive: all other assays above

CCCCOCCOCCOCCCC
not listed: [4]
inactive: all other assays above

CN1CCC(=C2c3ccccc3CC(=O)c3sccc32)CC1
not listed: [18] | [20]
inactive: all other assays above

CCCCC(CC)COC(=O)c1ccccc1O (stereo unspecified)
not listed: [10] | [20]
inactive: all other assays above
